Results: PubChem BioAssay (NCATS)
Records with an inconclusive call do not appear. Unmarked numbers belong to inactive results. Active and inactive are the calls of the source. The call rests on the fitted dose curve; in most records, active means well fitted inhibition curve with a large enough effect; inconclusive means small, poorly fitted or top-dose-only effect; inactive means flat fitted curve, though single readings scatter.

These compounds were tested against Calcium and integrin-binding protein 1 (Homo sapiens) (UniProt Q99828) (assay: Primary qHTS for Identification of Calcium Integrin Binding Protein 1 (CIB1) Competitor (AID 1508620;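 further: GST tagged CIB1 binding a fluorescein labelled alphaIIb integrin peptide tracer; top concentration of the series differs between compounds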)). Settings: CIB1-GST / FITC-alphaIIb peptide fluorescence polarization; series mostly up to 114 µM; activity change, negative = inhibition: at the top concentration.
In short: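 Fluorescence polarization competition: CIB1-GST (1 uM final) preincubated with compound 15 min at room temperature, then FITC-labeled alphaIIb peptide (100 nM final) added for another 15 min. Polarization read at Ex 480/Em 540.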
On the % scale 0 is the no-effect control and ±100 the full control effect.

Calcium and integrin-binding protein 1 (Homo sapiens), sequence (Q99828 whole entry, looked up): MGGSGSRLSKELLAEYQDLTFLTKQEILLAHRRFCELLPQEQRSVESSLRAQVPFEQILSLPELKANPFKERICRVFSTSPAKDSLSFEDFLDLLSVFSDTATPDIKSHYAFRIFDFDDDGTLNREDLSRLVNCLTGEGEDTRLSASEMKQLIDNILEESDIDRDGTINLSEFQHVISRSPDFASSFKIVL

| Compound | activity change, negative = inhibition [%] | Potency |
| --- | --- | --- |
| Cc1ccc(-c2ccc(=O)n(CC(=O)NCCC3CC3)n2)cc1 | 3.65 |  |
| O=C(O)c1ccc2c(c1)C(=O)N([C@@H](Cc1ccc(O)cc1)C(=O)O)C2=O | -6.08 |  |
| CCOc1ccc(C(=O)Nc2ccc(-c3nn[nH]n3)cc2)cc1[N+](=O)[O-] | -15.1 |  |
| N#Cc1nonc1-c1ccccc1 | 1.62 |  |
| Cc1ccc(-c2ccnn(CC(=O)N(C)C(C)c3ccco3)c2=O)cc1 (stereo not given) | -10.3 |  |
| COc1ccc(C2Nc3ccccc3C(=O)N2Cc2ccco2)cc1COc1ccc(NC(C)=O)cc1 (stereo not given) | 4.83 |  |
| CCCCN1C(=O)c2ccccc2NC1c1ccc(OC)c(COc2c(C)cc(NC(C)=O)cc2C)c1 (stereo not given) | 1.72 |  |
| Cc1ccc(NS(=O)(=O)c2cccc(F)c2)cc1C | 1.39 |  |
| Cc1cc(NS(=O)(=O)c2cc3c(cc2F)NC(=O)CC3)ccc1F |  | inactive |
| Fc1cc(F)cc(Nc2nc(Cl)nc(NC3CCCC3)n2)c1 | 1.62 |  |
| NC1CCN(c2nc(-c3ccc(Br)cc3)cs2)CC1 | -7.35 |  |
| Cc1ccc(NS(=O)(=O)c2ccc3c(c2)CCC(=O)N3C)cc1Cl | -5.4 |  |
| Clc1cccc(-c2nc(-c3ccc(-c4nn[nH]n4)cc3)no2)c1 | -16.1 |  |
| CC(C)(C)OC(=O)N1CCN(c2ccc(NCc3ccc(-c4ccccc4F)o3)cc2)CC1 | 2.79 |  |
| COc1ccc(CNc2ccc(N3CCN(C(C)=O)CC3)cc2)cc1OC | -7.46 |  |
| Nc1ccc(NC(=O)Nc2nnc(-c3ccncc3)s2)cc1C(F)(F)F | -1.31 |  |
| COc1cccc(-c2ccc3ncnc(NCc4ccc5c(c4)OCO5)c3c2)c1 | 3.55 |  |
| O=[S+]([O-])(c1c(F)cccc1F)N1CCN([S+](=O)([O-])c2c(F)c(F)c(F)c(F)c2F)CC1 | 10.4 |  |
| O=S(=O)(c1cccc(O)c1)N1CCN(S(=O)(=O)c2c(F)cccc2F)CC1 | 4.37 |  |
| O=C(c1ccc2c(c1)ncn2-c1cccc(C(F)(F)F)c1)N1CCCCC1 | -0.996 |  |

| Compound | activity change, negative = inhibition [%] | Potency |
| --- | --- | --- |
| O=c1c2ccccc2nc2sc(Nc3cccc(Br)c3)nn12 | 4.11 |  |
| O=C1CCCC2=C1C(c1[nH]ncc1Cl)NC(=NCc1ccco1)N2 (stereo not given) | 1.93 |  |
| Fc1cccc(-c2ccc(Nc3nc(-c4ccncc4)nc4ccccc34)cc2F)c1 | 2.21 |  |
| Cc1cc(C)nc(NC(=S)N2CCN(c3ccc(Cl)cc3F)CC2)c1 | -4.34 |  |
| c1nc(NCCc2cnc[nH]2)c2cc(-c3ccc4c(c3)OCO4)ccc2n1 |  | inactive |
| O=C(Nc1nnc(-c2ccncc2)s1)NC12CC3CC(CC(C3)C1)C2 | 9.63 |  |
| CC(=O)Nc1sc2c(c1-c1nc3ccccc3s1)CC(C)NC2 (stereo not given) | 12 |  |
| Oc1cccc2cc(NCc3ccccc3F)cnc12 | -10.2 |  |
| CN1CCN(c2cccc(Nc3nn4c(=O)c5ccc(C(F)(F)F)cc5nc4s3)c2)CC1 | -9.81 |  |
| COc1ccc(NC(=O)c2cccnc2C)cc1S(=O)(=O)Nc1ccc(Br)cc1 | -1.18 |  |
| CN(C)c1cccc(-c2csc(N3CCC(C(N)=O)CC3)n2)c1 | -15.9 |  |
| O=S(=O)(c1ccc2c(c1)OCCO2)N1CCN(S(=O)(=O)c2cc(F)ccc2F)CC1 | -0.213 |  |
| O=C(c1ccc2c(c1)ncn2-c1cccc(Cl)c1)N1CCCCC1 | 5.27 |  |
| O=C(O)c1ccccc1-c1noc(-c2ccccc2F)n1 | 2.71 |  |
| O=[N+]([O-])c1ccccc1S(=O)(=O)Nc1cccc2cccnc12 | -5.17 |  |
| COc1ccc(C2Nc3ccccc3C(=O)N2Cc2ccccc2)cc1OCc1ccc(NC(C)=O)cc1 (stereo not given) | 1.35 |  |
| COc1ccc(-c2cnc(N3CCC(C(N)=O)CC3)s2)cc1OC | -2.06 |  |
| NC(=O)C1CCN(c2ncc(-c3cccc(F)c3)s2)CC1 | -1.28 |  |
| O=c1c2[nH]c3cc(Br)sc3c2cnn1Cc1ccccc1F | 0.167 |  |
| Cc1occc1-c1ccc2ncnc(NCc3ncc[nH]3)c2c1 | -2.18 |  |
